# E coli Lon inh – inhibitors of E. coli Lon protease, primary screen, biochemical, fluorescence polarization; P0A9M0; purified E. coli Lon protease; inhibition, % at 7.94 µM; 0.42% of 360,000 active; AID 602123, 2011; in the data active = inhibition above about 13%, passing the limit was not always enough;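 also: 0% = enzyme with probe and DMSO and 100% = no enzyme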
# LANA DNA inh – inhibitors of KSHV C-LANA binding to DNA, primary screen, biochemical, fluorescence polarization, FAM-LBS DNA, MBP-C-LANA, single point | Kaposi's sarcoma herpesvirus LANA C-terminal domain (residues 932-1162) DNA binding | inhibition, % at 9 µM | 0.078% of 340,000 active;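 active = highest replicate inhibition at or above 60% at 9 µM, even if other replicates fall short; inactive = all replicates below 60% inhibition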;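 also: 0% = neutral control wells and 100% = 4 µM acridine orange control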
# ZTA DNA inh – blocks Epstein-Barr virus ZTA, an EBNA-1 counter-screen; P03206; ZTA-DNA binding, fluorescence polarization; inhibition, % at 11 µM; 0.15% of 320,000 active; in the data active = inhibition above about 33%
# Keap1-Nrf2 PPI – Keap1-Nrf2 protein-protein interaction inhibitors, primary screen, biochemical, fluorescence polarization, single point; Keap1 Kelch-Nrf2 peptide fluorescence polarization, 1536-well; inhibition, % at 9.4 µM; 0.15% of 340,000 active; AID 504523, 2011; in the data active = inhibition above about 12%;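 also: human Keap1 Kelch domain with fluorescein labeled Nrf2 9mer peptide probe; 0% = neutral control wells and 100% = peptide positive control; higher means more block of Keap1 binding to Nrf2 peptide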
# Target sequence (Q14145 whole entry, looked up, the tested form may be a part): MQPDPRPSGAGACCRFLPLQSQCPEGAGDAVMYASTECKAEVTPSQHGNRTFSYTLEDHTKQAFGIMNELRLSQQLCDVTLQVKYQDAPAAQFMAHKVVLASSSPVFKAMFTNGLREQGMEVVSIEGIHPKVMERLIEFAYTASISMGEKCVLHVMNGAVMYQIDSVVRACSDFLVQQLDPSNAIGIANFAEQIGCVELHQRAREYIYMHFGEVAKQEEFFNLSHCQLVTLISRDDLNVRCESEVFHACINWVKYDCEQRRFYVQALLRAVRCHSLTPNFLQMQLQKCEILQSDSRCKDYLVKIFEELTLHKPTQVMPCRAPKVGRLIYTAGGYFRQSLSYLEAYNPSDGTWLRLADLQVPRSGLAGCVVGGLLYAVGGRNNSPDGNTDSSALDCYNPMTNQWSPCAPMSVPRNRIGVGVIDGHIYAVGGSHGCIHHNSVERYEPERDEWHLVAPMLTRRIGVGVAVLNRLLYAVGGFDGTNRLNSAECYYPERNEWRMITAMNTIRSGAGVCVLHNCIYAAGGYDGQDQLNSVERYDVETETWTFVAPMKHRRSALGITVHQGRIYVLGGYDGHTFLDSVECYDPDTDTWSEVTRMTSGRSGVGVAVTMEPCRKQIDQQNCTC
# EBNA-1 inhibitor – EBNA-1 DNA-binding inhibitors, primary screen, biochemical, fluorescence polarization; 0.34% of 300,000 active; inhibition, % at 14.8 µM; in the data active = inhibition above about 28%
# eLon confirm – E. coli Lon protease inhibitor retest, confirmation, biochemical, fluorescence polarization; purified E. coli Lon; shares compounds with E coli Lon inh; 31% of 1,400 active; AID 602230, 2012; inhibition, % at 7.94 µM; in the data active = inhibition above about 16%;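 also: 0% = enzyme with probe and DMSO and 100% = no enzyme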
# The depositor's hits bear a star; x = no result given; + = active, no number. The list is not random: actives were taken first. Their share in the collection is about 0.85%.
SMILES,E coli Lon inh,LANA DNA inh,ZTA DNA inh,Keap1-Nrf2 PPI,EBNA-1 inhibitor,eLon confirm
C(=Cc1cnc2ccccc2n1)c1ccc2c(c1)OCO2,96*,x,x,x,x,-17
O=c1ccn([C@@H]2O[C@H](CNCc3c(OCc4ccccc4F)ccc4ccccc34)[C@@H](O)[C@H]2O)c(=O)[nH]1,-1,x,x,x,x,x
COCCNc1nc(C)cc(-c2cc(C(=O)Nc3ccccc3)on2)n1,29*,1,3,2,2,3
CN(C(=O)CN1C(=O)c2ccccc2S1(=O)=O)C1CCCCC1,-2,-1,x,-1,x,x
CN(C)C(=O)c1cccc(-c2cnc3c(NC=O)cc(-c4ccccc4N(C)C)cn23)c1,+,x,x,x,x,124*
CN(C(=O)Cn1cnc2sccc2c1=O)C1CCCCC1,0,-2,-17,3,x,x
C=CCOc1ccc(/C=C2\SC(N3CCCCC3)=NC2=O)cc1,6,-2,-21,2,4,x
CN(CCc1ccccc1)C(C(=O)Nc1ccc2c(c1)OCCO2)c1ccnc2ccccc12 (centres undefined),-9,x,x,x,x,x
CC(NC(=O)c1ccccc1Cl)C1CC2CCC1C2 (centres undefined),17*,0,10,-2,0,-4
CC1CC(C)CN(C(=O)CN2C(=O)NC(c3ccccc3)(c3ccccc3)C2=O)C1 (centres undefined),-1,0,-17,-1,x,x
O=C(c1ccc(Cl)cc1)N1CCC2CC1c1cc(-c3ccccc3)ccc12 (centres undefined),16*,1,x,-2,x,4
Cc1cc(=O)oc2c(CN3CCC(C)CC3)c(O)c(Cl)cc12,25*,11,-2,9,-2,39*
COc1ccc(NC(=S)Nc2cc(C)[nH]n2)cc1Cl,-5,2,-3,-6,-7,x
Oc1c(Br)cc(Br)cc1/C=N/n1c(-c2ccccc2)n[nH]c1=S,-10,-7,1,-4,2,x
Cc1ccc(O)c(C(=O)c2cnc3c(c2)c(=O)n(C)c(=O)n3C)c1,-2,1,1,-1,-1,x
O=C(COC(=O)CSc1ccc(F)cc1)NNC(=O)c1ccc([N+](=O)[O-])cc1,-2,1,0,2,11,x
CCOc1cccc(-c2c(C(=O)N/N=C/c3ccc(Br)cc3)nnn2-c2nonc2N)c1,9,0,3,-1,-3,x
CC(=O)c1sc(NC(=O)C2CCCN2S(=O)(=O)c2ccccc2F)nc1C (centres undefined),-2,2,7,-1,x,x
O=C(N/N=C/c1cc(Br)c(Br)o1)c1cccnc1,27*,11,2,0,-3,6
CN(CCOc1ccccc1)CC(=O)Nc1cccc(C#N)c1,-2,1,6,-2,5,x
CC(=O)C1=C(O)C(=O)N(c2ccc(Br)cc2)C1c1ccc(Br)cc1 (centres undefined),30*,0,-3,-1,4,-7
C=CCN(C(=O)COc1ccccc1)c1nnc(-c2ccncc2)s1,18*,-1,7,5,3,-8
CN(C(=O)C(C)(C)C)[C@H]1C[C@H]2c3[nH]c4ccccc4c3CCN2C(=O)[C@H]1CO,14*,x,x,x,x,-11
CCn1c(CSc2ncn[nH]2)nc2cc(C(=O)O)ccc21,6,0,-11,1,6,x
COc1ccc(/C=C2\SC(=S)N(NS(=O)(=O)c3ccc(C)cc3)C2=O)c(OC)c1,3,2,11,-7,17,x
SMILES,E coli Lon inh,LANA DNA inh,ZTA DNA inh,Keap1-Nrf2 PPI,EBNA-1 inhibitor,eLon confirm
O=C(COc1cccnc1[N+](=O)[O-])Nc1ncc(Cl)cc1Cl,18*,3,-1,-5,x,-4
COC(=O)C1=C(C(=O)OC)C2C(C)=CC(C)=CN2C(C(=O)OC)=C1C(=O)OC (centres undefined),20*,3,-7,-5,-5,13
Cc1c(N(C)C)c(=O)n(-c2ccccc2)n1C,3,-1,2,-1,x,x
CC(C)/C=C/CN1CCN(CCCc2ccccc2)C(CCO)C1 (centres undefined),9,-2,-4,-1,1,x
O=C1C2C3c4ccccc4C(c4ccccc43)C2C(=O)N1Cc1ccco1 (centres undefined),20*,5,-7,-8,-11,4
Cc1ccc2nc(N3CCN(C)CC3)c(C=O)c(=O)n2c1,64*,4,4,-8,2,-1
Oc1cccc(/C=N/c2c(-c3ccco3)nc3ccccn23)c1,22*,2,15,2,4,19*
O=C(c1cccs1)N(CC1CCCO1)c1nc(-c2ccccc2)cs1 (centres undefined),17*,1,-5,-6,0,17*
Cc1ccc(-c2nc3c4ccccc4ccn3c2Cc2ccsc2)cc1,-6,x,x,x,x,x
C[C@@H]1CN([C@H](C)CO)C(=O)c2c(c3ccccc3n2C)-c2ccccc2CO[C@H]1CN(C)Cc1ccccc1,17*,x,x,x,x,-8
O=C(O)c1[nH]c2ccccc2c1C(c1cc(Cl)cc([N+](=O)[O-])c1O)c1c(C(=O)O)[nH]c2ccccc12,28*,10,11,-1,-3,19*
COC(=O)Nc1ccc(S(=O)(=O)Nc2ncccn2)cc1,27*,0,-6,1,5,-78
CCN(C(=O)COC(=O)c1cc(-c2cccc3ccccc23)nc2ccccc12)C1CCS(=O)(=O)C1 (centres undefined),40*,0,13,-1,1,18*
Cc1cc(NC(=O)COC(=O)c2nccnc2N)n(-c2ccccc2)n1,3,2,5,-5,-7,x
Cc1cc(C)nc(NC(=O)c2csnn2)c1,-1,0,0,0,-2,x
Cc1cccc(-c2noc(CCCC(=O)Nc3ccc(C(N)=O)cc3)n2)c1,-9,0,-6,3,7,x
Cc1ccccc1OCC(=O)OCC(=O)Nc1ncc(Cl)c(C)c1Cl,11,1,-1,-4,x,x
O=C(Cc1cccc2ccccc12)Nc1nc2ccccc2[nH]1,65*,0,-20,0,-4,3
Cc1cc2ccccc2n1CCNC(=O)C(C)C,4,-1,-12,-3,0,x
O=C1C2CCC(C2)C1CN1CCOCC1 (centres undefined),-5,-2,x,-7,x,x
COc1ccc(/C=C/C(=O)Oc2ccc(/C=N\NC(=O)c3ccc(F)cc3)cc2)cc1,1,1,-5,-2,2,x
Cc1ccc(C(C)NC(=O)c2ccncc2)c(C)c1 (centres undefined),-3,0,1,-6,2,x
Cc1cc2cc(CNC(=O)c3cccc([N+](=O)[O-])c3)ccc2[nH]1,24*,0,9,-6,-5,-10
COc1ccc(S(=O)(=O)Cc2ccc(C(=O)NC3CCCCC3)o2)cc1,27*,1,-5,-3,-5,-8
Cc1ccc(NC(=S)NCc2ccc(Cl)cc2)c(C)c1,17*,-1,8,-4,-7,-47
CCOC(=O)N1CCN(C(=O)CSc2ccc3nnc(-c4ccncc4)n3n2)CC1,24*,6,3,0,3,3

# High-throughput results: PubChem, several laboratories
